Reference: PMC5700166
Where a chain is given by its changes, count along the chain named.

What was measured:
Test in all cases: protein-binding microarray (PBM); PBM: ~300 nM protein, 6 mM HEPES pH 7.8, 80 mM KCl, 0.5 mM EDTA, 0.5 mM EGTA, 6% glycerol, 35 ng/ul poly-dIdC, 1% milk, 1 h, room temperature; Ap Aiptasia and Nv Nematostella (sea anemones) / Co Capsaspora / Aq Amphimedon (sponge) / Dm Drosophila / Hu human; RHD is the Rel homology domain; high values mean tight binding
Details in all cases: dsDNA, one strand shown
GST-Ap-NF-kB RHD = molecular target: T1, GST-Ap-NF-kB RHD (Exaiptasia pallida (Aiptasia), UniProt A0A913YAJ5 2-422)
T1 sequence: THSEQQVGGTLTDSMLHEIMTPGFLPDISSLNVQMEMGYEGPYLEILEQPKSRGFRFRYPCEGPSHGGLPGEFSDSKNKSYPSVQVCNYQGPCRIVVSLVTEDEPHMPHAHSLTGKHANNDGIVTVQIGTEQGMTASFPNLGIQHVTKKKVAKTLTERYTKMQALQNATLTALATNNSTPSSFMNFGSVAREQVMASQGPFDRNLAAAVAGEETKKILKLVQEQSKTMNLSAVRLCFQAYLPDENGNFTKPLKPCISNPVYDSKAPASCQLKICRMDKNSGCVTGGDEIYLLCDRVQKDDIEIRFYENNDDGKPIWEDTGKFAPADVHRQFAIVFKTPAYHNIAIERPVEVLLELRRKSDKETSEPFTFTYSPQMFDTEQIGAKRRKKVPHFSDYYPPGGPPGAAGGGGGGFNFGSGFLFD

[1] = molecular target: T2, GST-Nv-NF-kB (Cys allele) (Nematostella vectensis, UniProt E5G601 2-411)
T2 sequence: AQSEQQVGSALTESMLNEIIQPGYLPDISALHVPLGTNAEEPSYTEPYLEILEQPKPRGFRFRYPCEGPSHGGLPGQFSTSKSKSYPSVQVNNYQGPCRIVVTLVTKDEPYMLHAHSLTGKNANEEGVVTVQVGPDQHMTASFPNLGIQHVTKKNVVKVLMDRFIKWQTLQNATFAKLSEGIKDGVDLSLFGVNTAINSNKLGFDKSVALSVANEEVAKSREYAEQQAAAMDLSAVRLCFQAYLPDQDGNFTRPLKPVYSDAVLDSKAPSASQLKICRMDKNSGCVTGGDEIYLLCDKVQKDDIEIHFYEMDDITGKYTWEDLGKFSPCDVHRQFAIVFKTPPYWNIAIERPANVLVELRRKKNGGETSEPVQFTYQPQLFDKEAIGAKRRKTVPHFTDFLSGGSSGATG

[2] = molecular target: T3, GST-Nv-NF-kB (Ser allele) (Nematostella vectensis, UniProt A7UNT2 2-411)
T3 sequence: T2 sequence with Q21R, C66S, S207N, E215Q, V217A, E225K, A268E, D399E

GST-Co-NF-kB = molecular target: T4, GST-Co-NF-kB (Capsaspora owczarzaki, UniProt F1ARL5 200-546)
T4 sequence: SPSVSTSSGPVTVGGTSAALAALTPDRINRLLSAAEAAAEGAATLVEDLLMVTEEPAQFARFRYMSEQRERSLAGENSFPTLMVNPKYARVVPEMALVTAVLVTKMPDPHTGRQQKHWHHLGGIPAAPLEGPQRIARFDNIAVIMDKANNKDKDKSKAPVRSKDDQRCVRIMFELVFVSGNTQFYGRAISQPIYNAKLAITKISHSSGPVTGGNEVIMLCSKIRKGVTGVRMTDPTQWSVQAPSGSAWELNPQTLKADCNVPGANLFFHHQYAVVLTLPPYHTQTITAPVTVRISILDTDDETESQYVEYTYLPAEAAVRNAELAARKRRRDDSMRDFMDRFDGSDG

GST-Dm-Relish = molecular target: T5, GST-Dm-Relish (Drosophila melanogaster, UniProt Q94527 99-473)
T5 sequence: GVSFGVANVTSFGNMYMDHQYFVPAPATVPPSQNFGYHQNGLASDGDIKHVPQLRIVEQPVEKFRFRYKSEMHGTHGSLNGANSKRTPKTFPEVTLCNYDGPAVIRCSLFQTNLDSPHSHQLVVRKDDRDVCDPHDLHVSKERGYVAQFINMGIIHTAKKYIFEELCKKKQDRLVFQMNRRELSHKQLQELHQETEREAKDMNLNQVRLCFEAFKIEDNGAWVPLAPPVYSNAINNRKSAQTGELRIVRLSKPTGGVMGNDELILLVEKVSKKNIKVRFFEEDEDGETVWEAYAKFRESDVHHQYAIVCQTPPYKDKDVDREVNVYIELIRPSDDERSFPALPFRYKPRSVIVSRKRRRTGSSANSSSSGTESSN

GST-Aq-NF-kB = molecular target: T6, GST-Aq-NF-kB (Amphimedon queenslandica, UniProt A9Y5G7 2-389)
T6 sequence: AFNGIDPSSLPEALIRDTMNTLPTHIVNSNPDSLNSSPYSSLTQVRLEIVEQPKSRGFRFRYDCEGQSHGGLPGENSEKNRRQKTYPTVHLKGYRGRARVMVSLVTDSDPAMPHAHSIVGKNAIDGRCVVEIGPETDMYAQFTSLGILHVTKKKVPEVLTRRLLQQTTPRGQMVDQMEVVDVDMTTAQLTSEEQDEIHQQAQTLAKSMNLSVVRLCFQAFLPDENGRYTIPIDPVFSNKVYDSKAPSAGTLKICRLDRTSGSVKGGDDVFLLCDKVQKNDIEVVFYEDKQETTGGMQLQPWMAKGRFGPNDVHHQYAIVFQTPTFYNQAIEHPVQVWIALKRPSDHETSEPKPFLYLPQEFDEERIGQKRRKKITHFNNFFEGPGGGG

GST-Hu-p50 = GST-Hu-p50 (Homo sapiens, UniProt P19838 7-356)
Chain of GST-Hu-p50 (P19838 7-356): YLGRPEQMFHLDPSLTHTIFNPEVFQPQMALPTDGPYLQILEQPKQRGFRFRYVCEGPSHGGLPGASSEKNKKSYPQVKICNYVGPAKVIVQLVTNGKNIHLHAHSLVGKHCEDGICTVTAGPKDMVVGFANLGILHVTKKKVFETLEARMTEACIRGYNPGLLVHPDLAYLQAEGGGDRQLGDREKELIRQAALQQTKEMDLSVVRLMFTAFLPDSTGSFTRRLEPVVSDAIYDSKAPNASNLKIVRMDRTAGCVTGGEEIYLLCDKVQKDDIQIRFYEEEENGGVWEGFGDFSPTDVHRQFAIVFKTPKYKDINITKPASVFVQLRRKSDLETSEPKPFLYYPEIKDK

Sequence | binding signal (GST-Ap-NF-kB RHD) | binding signal [1] | binding signal [2] | binding signal (GST-Co-NF-kB) | binding signal (GST-Dm-Relish) | binding signal (GST-Aq-NF-kB) | binding signal (GST-Hu-p50)
CCGATTAACATCAGGGAATCCCATGATGTTAATCGGGTCTTGATTCGCTTGACGCTGCTG | 5.36 z-score | 4.92 z-score | 4.14 z-score | 2.97 z-score | 10.4 z-score | 6.45 z-score | 4.13 z-score
CCGATTAACATCAGATTCCCCCATGATGTTAATCGGGTCTTGATTCGCTTGACGCTGCTG | 8.01 z-score | 7.43 z-score | 8.63 z-score | 8.94 z-score | 5.21 z-score | 5.82 z-score | 6.7 z-score
CCGATTAACATCAGGGGGGTGCATGATGTTAATCGGGTCTTGATTCGCTTGACGCTGCTG | 4.21 z-score | 2.54 z-score | 3.71 z-score | 3.47 z-score | 4.16 z-score | 3.59 z-score | 3.86 z-score
CCGATTAACATCAAGAATTTCCCTGATGTTAATCGGGTCTTGATTCGCTTGACGCTGCTG | 5.92 z-score | 7.47 z-score | 7.49 z-score | 5.07 z-score | 3.52 z-score | 7.53 z-score | 5.23 z-score
CCGATTAACATCACGTAATTCCCTGATGTTAATCGGGTCTTGATTCGCTTGACGCTGCTG | 3.45 z-score | 4.96 z-score | 5.01 z-score | 4.02 z-score | 6.81 z-score | 4.89 z-score | 3.49 z-score
CCGATTAACATCAGGACCCCCCCTGATGTTAATCGGGTCTTGATTCGCTTGACGCTGCTG | 7.35 z-score | 4.56 z-score | 3.23 z-score | 2.94 z-score | 6.37 z-score | 7.44 z-score | 4.44 z-score
CCGATTAACATCAACTACCCCCCTGATGTTAATCGGGTCTTGATTCGCTTGACGCTGCTG | 4.79 z-score | 2.46 z-score | 3.11 z-score | 4.43 z-score | 3.4 z-score | 3.98 z-score | 3.1 z-score
CCGATTAACATCAAAAGTCCCCTTGATGTTAATCGGGTCTTGATTCGCTTGACGCTGCTG | 8.69 z-score | 9.23 z-score | 8.99 z-score | 3.35 z-score | 9.45 z-score | 7.89 z-score | 7.27 z-score
CCGATTAACATCAAGGGGAAAAATGATGTTAATCGGGTCTTGATTCGCTTGACGCTGCTG | 6.62 z-score | 8.51 z-score | 11 z-score | 9.12 z-score | 4.24 z-score | 6.11 z-score | 6.67 z-score
CCGATTAACATCAAAATATCCCCTGATGTTAATCGGGTCTTGATTCGCTTGACGCTGCTG | 8.8 z-score | 9.37 z-score | 11 z-score | 5.38 z-score | 8.53 z-score | 7.25 z-score | 7.09 z-score
CCGATTAACATCAACGTCCCCCCTGATGTTAATCGGGTCTTGATTCGCTTGACGCTGCTG | 5.15 z-score | 3.81 z-score | 4.61 z-score | 5.29 z-score | 4.4 z-score | 4.66 z-score | 3.74 z-score
CCGATTAACATCAGGACATCCCCTGATGTTAATCGGGTCTTGATTCGCTTGACGCTGCTG | 6.25 z-score | 7.54 z-score | 5.99 z-score | 1.88 z-score | 8.74 z-score | 7.75 z-score | 5.89 z-score
CCGATTAACATCAGGTATCCCCATGATGTTAATCGGGTCTTGATTCGCTTGACGCTGCTG | 5.17 z-score | 3.31 z-score | 4.07 z-score | 3.11 z-score | 5 z-score | 3 z-score | 3 z-score
CCGATTAACATCACCCTGGGAAATGATGTTAATCGGGTCTTGATTCGCTTGACGCTGCTG | 1.68 z-score | 1.49 z-score | 1.51 z-score | 3.42 z-score | 1.08 z-score | 1.74 z-score | 2.25 z-score
CCGATTAACATCAAGACTCCCCCTGATGTTAATCGGGTCTTGATTCGCTTGACGCTGCTG | 6.35 z-score | 5.25 z-score | 5.92 z-score | 5.87 z-score | 4.5 z-score | 5.15 z-score | 5.69 z-score
CCGATTAACATCAAAAAATTCCCTGATGTTAATCGGGTCTTGATTCGCTTGACGCTGCTG | 6.84 z-score | 10.3 z-score | 9.33 z-score | 5.79 z-score | 8.53 z-score | 8.5 z-score | 6.48 z-score
CCGATTAACATCAGCTAATTCCCTGATGTTAATCGGGTCTTGATTCGCTTGACGCTGCTG | 1.96 z-score | 3.33 z-score | 3.36 z-score | 1.82 z-score | 1.18 z-score | 3.15 z-score | 2.27 z-score
CCGATTAACATCAATTTCCCAGGTGATGTTAATCGGGTCTTGATTCGCTTGACGCTGCTG | 2.16 z-score | 2.4 z-score | 3.53 z-score | 3.41 z-score | 1.61 z-score | 2.15 z-score | 3.21 z-score
CCGATTAACATCAGGGAATTCCCTGATGTTAATCGGGTCTTGATTCGCTTGACGCTGCTG | 12 z-score | 12.7 z-score | 11.4 z-score | 7.25 z-score | 10 z-score | 12.2 z-score | 7.9 z-score
CCGATTAACATCACCGGGAATTCTGATGTTAATCGGGTCTTGATTCGCTTGACGCTGCTG | 4.62 z-score | 5.1 z-score | 4.74 z-score | 5.5 z-score | 4.57 z-score | 4.34 z-score | 4.01 z-score
CCGATTAACATCAGGATCCCCCCTGATGTTAATCGGGTCTTGATTCGCTTGACGCTGCTG | 8.27 z-score | 6.24 z-score | 6.33 z-score | 5.45 z-score | 8.78 z-score | 6.39 z-score | 6.19 z-score
CCGATTAACATCACAACTCCCCCTGATGTTAATCGGGTCTTGATTCGCTTGACGCTGCTG | 5.84 z-score | 4.69 z-score | 5.89 z-score | 6.16 z-score | 3.67 z-score | 5.15 z-score | 5.55 z-score
CCGATTAACATCAGGGGATTATATGATGTTAATCGGGTCTTGATTCGCTTGACGCTGCTG | 7.99 z-score | 9.17 z-score | 9.52 z-score | 4.18 z-score | 6.72 z-score | 7.52 z-score | 6.4 z-score
